# Whole data set: some 8,300 sequences, median “log2 fold change of degron read counts, EGFP-low vs EGFP+ sorted cells (limma voom), compound-induced degradation” near -1.1, cut for the highest 2% near 3.2. For the sample, the highest values were picked, then their nearest neighbours and some sequences at random.
# T1: CRBN, Q96SW2
# T1 chain: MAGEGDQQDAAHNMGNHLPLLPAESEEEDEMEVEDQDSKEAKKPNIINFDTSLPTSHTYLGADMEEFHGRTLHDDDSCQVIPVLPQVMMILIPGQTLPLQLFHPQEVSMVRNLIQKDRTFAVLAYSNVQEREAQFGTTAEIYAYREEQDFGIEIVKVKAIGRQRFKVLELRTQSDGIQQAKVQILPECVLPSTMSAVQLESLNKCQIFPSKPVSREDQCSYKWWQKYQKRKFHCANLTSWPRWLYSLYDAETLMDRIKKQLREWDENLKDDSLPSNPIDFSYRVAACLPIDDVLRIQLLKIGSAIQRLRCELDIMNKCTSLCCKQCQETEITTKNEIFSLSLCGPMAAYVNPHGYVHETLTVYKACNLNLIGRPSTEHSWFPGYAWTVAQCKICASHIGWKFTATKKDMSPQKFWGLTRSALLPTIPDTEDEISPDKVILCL
# B1: 46L_47K_49N_50Q_52G_53F_54C_55C_67L_, Q9UKT9 (peptide)
# chain: LKCNQCGFCCTQKGNLLRHIKL
# B2: 46L_47F_49E_50I_52G_53F_54D_55C_67L_, Q9UKT9 (peptide)
# chain: LFCEICGFDCTQKGNLLRHIKL
# B3: 46F_47I_49N_50Q_52G_53A_54C_55F_67L_, Q9UKT9 (peptide)
# chain: FICNQCGACFTQKGNLLRHIKL
# B4: 46F_47K_49P_50I_52G_53H_54A_55F_67L_, Q9UKT9 (peptide)
# chain: FKCPICGHAFTQKGNLLRHIKL
# B5: 46F_47H_49P_50I_52G_53H_54W_55F_67L_, Q9UKT9 (peptide)
# chain: FHCPICGHWFTQKGNLLRHIKL
# B6: 46F_47Q_49E_50I_52G_53A_54G_55F_67L_, Q9UKT9 (peptide)
# chain: FQCEICGAGFTQKGNLLRHIKL
# B7: 46F_47E_49E_50I_52G_53A_54G_55F_67L_, Q9UKT9 (peptide)
# chain: FECEICGAGFTQKGNLLRHIKL
# B8: 46F_47L_49E_50I_52G_53A_54G_55F_67L_, Q9UKT9 (peptide)
# chain: FLCEICGAGFTQKGNLLRHIKL
# B9: 46F_47G_49E_50I_52G_53A_54G_55F_67L_, Q9UKT9 (peptide)
# chain: FGCEICGAGFTQKGNLLRHIKL
# B10: 46F_47Y_49E_50I_52G_53A_54G_55F_67L_, Q9UKT9 (peptide)
# chain: FYCEICGAGFTQKGNLLRHIKL
# B11: 46F_47W_49E_50I_52G_53A_54G_55F_67L_, Q9UKT9 (peptide)
# chain: FWCEICGAGFTQKGNLLRHIKL
# B12: 46F_47G_49N_50I_52G_53A_54L_55F_67L_, Q9UKT9 (peptide)
# chain: FGCNICGALFTQKGNLLRHIKL
# B13: 46F_47T_49E_50I_52G_53R_54V_55F_67L_, Q9UKT9 (peptide)
# chain: FTCEICGRVFTQKGNLLRHIKL
# B14: 46F_47R_49P_50I_52G_53R_54L_55F_67L_, Q9UKT9 (peptide)
# chain: FRCPICGRLFTQKGNLLRHIKL
# B15: 46F_47D_49P_50I_52G_53R_54M_55F_67L_, Q9UKT9 (peptide)
# chain: FDCPICGRMFTQKGNLLRHIKL
# B16: 46F_47R_49N_50Q_52G_53H_54R_55F_67L_, Q9UKT9 (peptide)
# chain: FRCNQCGHRFTQKGNLLRHIKL
# B17: 46F_47H_49E_50V_52G_53A_54C_55F_67L_, Q9UKT9 (peptide)
# chain: FHCEVCGACFTQKGNLLRHIKL
# B18: 46F_47E_49E_50V_52G_53A_54C_55F_67L_, Q9UKT9 (peptide)
# chain: FECEVCGACFTQKGNLLRHIKL
# B19: 46F_47G_49E_50V_52G_53A_54C_55F_67L_, Q9UKT9 (peptide)
# chain: FGCEVCGACFTQKGNLLRHIKL
# B20: 46F_47A_49E_50V_52G_53A_54C_55F_67L_, Q9UKT9 (peptide)
# chain: FACEVCGACFTQKGNLLRHIKL
# B21: 46F_47F_49E_50V_52G_53A_54C_55F_67L_, Q9UKT9 (peptide)
# chain: FFCEVCGACFTQKGNLLRHIKL
# B22: 46F_47K_49E_50V_52G_53A_54C_55F_67L_, Q9UKT9 (peptide)
# chain: FKCEVCGACFTQKGNLLRHIKL
# B23: 46F_47C_49E_50V_52G_53A_54C_55F_67L_, Q9UKT9 (peptide)
# chain: FCCEVCGACFTQKGNLLRHIKL
# B24: 46F_47W_49E_50V_52G_53A_54C_55F_67L_, Q9UKT9 (peptide)
# chain: FWCEVCGACFTQKGNLLRHIKL
# B25: 46F_47N_49E_50V_52G_53A_54C_55F_67L_, Q9UKT9 (peptide)
# chain: FNCEVCGACFTQKGNLLRHIKL
# B26: 46F_47D_49E_50V_52G_53A_54C_55F_67L_, Q9UKT9 (peptide)
# chain: FDCEVCGACFTQKGNLLRHIKL
# B27: 46L_47E_49N_50Q_52G_53F_54W_55C_67L_, Q9UKT9 (peptide)
# chain: LECNQCGFWCTQKGNLLRHIKL
# B28: 46F_47Y_49D_50I_52G_53A_54V_55F_67L_, Q9UKT9 (peptide)
# chain: FYCDICGAVFTQKGNLLRHIKL
# Target: T1, CRBN, Q96SW2
# Assay: log2 fold change of degron read counts, EGFP-low vs EGFP+ sorted cells (limma voom), compound-induced degradation; higher = more compound-induced degradation of the degron-EGFP fusion; degrons are variants of IKZF1/3 zinc finger 2; compound dose not given here
# Settings: Jurkat, 18 h
# [1] = compound: compound 19 (5-tert-butyl-thalidomide)
# [2] = compound: compound 22 (5-morpholino-thalidomide)
# [3] = compound: compound 33 (diphenyl IMiD analogue)
# 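Also: pooled lentiviral library of zinc finger degron-EGFP fusions in mCherry-positive Jurkat cells, FACS-sorted after compound exposure, with degron abundance counted by next-generation sequencing.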
Sequence,log2 fold change of degron read counts [1],log2 fold change of degron read counts [2],log2 fold change of degron read counts [3],log2 fold change of degron read counts (compound: thalidomide)
B1,-2.31,-2.82,-2.5,-1.52
B2,-1.8,-2.4,-2.23,-1.77
B3,-2.25,-1.71,-0.536,-1.25
B4,-2.73,-2.8,-3.02,-2
B5,-1.67,-2.48,-1.12,-1.62
B6,2.81,1.87,1.48,3.09
B7,1.97,-1.47,0.9,1.53
B8,2.55,-0.336,1.28,0.798
B9,2.12,0.308,1.02,-0.108
B10,3.64,3.17,2.39,0.707
B11,3.64,2.88,1.29,-0.285
B12,-0.269,0.462,1.6,-0.293
B13,-2.27,-1.55,-0.702,-0.137
B14,-1.83,-0.827,0.758,0.687
B15,-0.392,-0.463,1.09,1.7
B16,-2.19,-2.67,-2.63,-2.17
B17,2.22,2.25,1.49,0.274
B18,0.0523,-1.58,1.91,2.18
B19,3.58,2.6,1.86,0.497
B20,3.76,2.16,1.45,0.401
B21,3.55,3.51,2.56,1.24
B22,-0.0189,-2.37,-2.27,-0.751
B23,2.54,2.27,2.88,2.26
B24,3.64,3.77,2.8,1.25
B25,2.1,0.177,0.1,-0.55
B26,0.736,-1.47,0.552,-0.0895
B27,-1.99,-1.69,-1.79,-1.63
B28,2.92,2.45,1.34,-1.18

# Source: the supplement of paper PMC12645437, “Orthogonal IMiD-Degron Pairs Induce Selective Protein Degradation in Cells” (ACS Chemical Biology, 2025)
